Data as given in PubChem BioAssay (NCI).
“And” between values parts separate entries of the source, which are not always exact repeats. Identical values can stand only once. The panel holds about 83,000 compounds, 20% with a hit somewhere; the sample as a whole holds those more often.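 Method: cells in 96-well plates; compound added at one concentration; 48 h incubation; percent growth measured; values under 10 scored active.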 The source made the active and inactive calls.

Legend:
Experiment in all cases: NCI-60 one-dose screen, 48 h (100 = growth as untreated, 0 = no growth, -100 = all killed)
Settings in all cases: 10 µM
NCI-H23 lung = tested on: NCI-H23 lung
NCI-H522 lung = tested on: NCI-H522 lung
MALME-3M melanoma = tested on: MALME-3M melanoma
MDA-MB-231 breast = tested on: MDA-MB-231 breast
M14 melanoma = tested on: M14 melanoma
SK-MEL-5 melanoma = tested on: SK-MEL-5 melanoma
UACC-62 melanoma = tested on: UACC-62 melanoma
LOX IMVI melanoma = tested on: LOX IMVI melanoma
SK-MEL-28 melanoma = tested on: SK-MEL-28 melanoma
SR leukemia = tested on: SR leukemia
OVCAR-8 ovarian = tested on: OVCAR-8 ovarian
OVCAR-5 ovarian = tested on: OVCAR-5 ovarian
OVCAR-4 ovarian = tested on: OVCAR-4 ovarian
SK-OV-3 ovarian = tested on: SK-OV-3 ovarian
IGROV1 ovarian = tested on: IGROV1 ovarian
HS 578T breast = tested on: HS 578T breast
NCI/ADR-RES ovarian = tested on: NCI/ADR-RES ovarian
T-47D breast = tested on: T-47D breast
SW-620 colon = tested on: SW-620 colon
MCF7 breast = tested on: MCF7 breast

CC1=C2C(=O)[C@](C)(CO)C=C2C(=O)[C@](C)(O)C12CC2
growth (NCI-H23 lung): -14.8% (active)
growth (NCI-H522 lung): -34.7% (active)
growth (MALME-3M melanoma): -24.5% (active)
growth (MDA-MB-231 breast): 24.6% (inactive)
growth (M14 melanoma): 22.3% (inactive)
growth (SK-MEL-5 melanoma): 24.2% (inactive)
growth (UACC-62 melanoma): 7.31% (active)
growth (LOX IMVI melanoma): -25.9% (active)
growth (SK-MEL-28 melanoma): 17.9% (inactive)
growth (SR leukemia): 12.8% (inactive)
growth (OVCAR-8 ovarian): 33% (inactive)
growth (OVCAR-5 ovarian): 10.2% (inactive)
growth (OVCAR-4 ovarian): 44.4% (inactive)
growth (SK-OV-3 ovarian): 24.2% (inactive)
growth (IGROV1 ovarian): 18.9% (inactive)
growth (HS 578T breast): 80.4% (inactive)
growth (NCI/ADR-RES ovarian): 5.56% (active)
growth (T-47D breast): 6.69% (active)
growth (SW-620 colon): 9.68% (active)
growth (MCF7 breast): 1.34% (active)

C/C=C/CC(C)C(O)[C@H](NC(=O)[C@@H]1CCCN1C(=O)C(C)(C)NC(=O)CCCCCCCCC)C(=O)NC(C)(C)C(=O)N[C@@H](CCC(N)=O)C(=O)N[C@H](CCC(N)=O)C(=O)NC(C)(C)C(=O)NC(C)(C)C(=O)N[C@@H](CCC(N)=O)C(=O)N[C@H](CC(C)C)C(=O)N[C@H](CO)CC(C)C (stereo not given in full)
growth (NCI-H23 lung): 37.1% (inactive) and -16.1% (active)
growth (NCI-H522 lung): -41.2% (active) and -62.8% (active)
growth (MALME-3M melanoma): -41.5% (active) and -92.4% (active)
growth (MDA-MB-231 breast): 6.89% (active) and -91.8% (active)
growth (M14 melanoma): -31.6% (active) and -53.6% (active)
growth (SK-MEL-5 melanoma): -93.3% (active) and -92.8% (active)
growth (UACC-62 melanoma): -0.972% (active) and -81.2% (active)
growth (LOX IMVI melanoma): -78.5% (active) and -80.2% (active)
growth (SK-MEL-28 melanoma): -84.9% (active) and -100% (active)
growth (SR leukemia): -57.3% (active) and 12.2% (inactive)
growth (OVCAR-8 ovarian): 16.4% (inactive) and 4.24% (active)
growth (OVCAR-5 ovarian): 50.4% (inactive) and -66.8% (active)
growth (OVCAR-4 ovarian): 60% (inactive) and 47.2% (inactive)
growth (SK-OV-3 ovarian): 61.8% (inactive) and 50.9% (inactive)
growth (IGROV1 ovarian): 30.5% (inactive) and 5.27% (active)
growth (HS 578T breast): -36.6% (active) and -60.1% (active)
growth (NCI/ADR-RES ovarian): 51.1% (inactive) and 4.23% (active)
growth (T-47D breast): 24.8% (inactive) and 10.8% (inactive)
growth (SW-620 colon): 33.1% (inactive) and 15.3% (inactive)
growth (MCF7 breast): 2.98% (active) and -45.1% (active)
